Data taken from PubChem BioAssay AID492956 (The Scripps Research Institute Molecular Screening Center, 2010).
Among all 340,000 compounds or so, about 3,300 (0.97%) were called active. The sample as a whole holds a higher share of actives than the screen did. Unmarked numbers belong to inactive results.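 Rule for the calls: active = inhibition above the mean over all tested compounds plus 3 SD (cut at about 30% in these data); inactive = the rest.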

Each compound was assayed against Platelet-activating factor acetylhydrolase 2, cytoplasmic (Homo sapiens) (UniProt Q99487) (assay: inhibition of cytoplasmic PAF acetylhydrolase 2 – biochemical, fluorescence polarization, human, primary screen (AID 492956;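 note: inhibitors block probe labeling of enzyme so polarization drops; 0% = enzyme with DMSO and 100% = wells lacking PAFAH2 protein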)). Details: recombinant PAFAH2, FP-rhodamine activity probe, at 3.39 µM, hits give high values.
For `O=C(Nc1nc(-c2ccco2)c(-c2ccco2)s1)c1ccco1`, the inhibition was 22.9%. `Cc1ccc(S(=O)(=O)N(C)CC(=O)OCC(=O)Nc2ccccc2)cc1` was tested, and the inhibition was 0.35%. Compound `O=c1[nH]c(/C=C/c2cccc(Br)c2)nc2ccccc12` has an inhibition of 6.48%. Work on `CCOC(=O)CSc1nnc(NC(=O)c2cccc(S(=O)(=O)N3CCCC3)c2)s1` yielded an inhibition of 1.53%. `CCC1OC(c2ccc([N+](=O)[O-])cc2)=Nc2ccccc21` (stereo unspecified) was tested, and the inhibition was 33.1% (active). `O=C1N(c2ccccc2)C(=Nc2ccccc2)SC12CC2` gave an inhibition of -1.71%. With `O=C1NN(c2ccccc2)C(=O)/C1=C/c1ccc(-c2cccc(C(=O)O)c2)o1` the inhibition was 24.1%. With `Cc1ccc2c(=O)oc(N(C)C)nc2c1` the inhibition was 33% (active). With `COCCCn1c(Cc2csc(Nc3cccc(Cl)c3)n2)nnc1SCC(=O)OC1CCCCC1` the inhibition was 0.44%. In the case of `NS(=O)(=O)c1cccc(NC(=O)COC(=O)/C=C/c2ccco2)c1`, the inhibition is reported as 26.1%. For `Cc1ccc(S(=O)(=O)N(C)C)cc1NC(=O)COC(=O)/C=C/c1cccs1`, the inhibition was 59.3% (active). Compound `COc1cc(C)c(C)cc1S(=O)(=O)N1CCCc2ccccc21` has an inhibition of -5.07%. Compound `NC(=O)COC(=O)c1cc(S(=O)(=O)N2CCN(c3ccccc3)CC2)ccc1Cl` has an inhibition of 5.41%. With `O=C(N/N=C/c1cc([N+](=O)[O-])ccc1O)/C(=C\c1cccs1)NC(=O)c1ccccc1` the inhibition was -3.54%. For `C/C=C/C(=O)OCC(=O)Nc1ccc(F)cc1Cl`, the inhibition was 26%. `Cc1noc(C)c1C(=O)N(CC(=O)NC1CCCC1)Cc1ccccc1F` was tested, and the inhibition was 3.06%. With `C[C@@H]1CC[C@]2(O[C@@H](CCO)C[C@H](O)[C@H]2O)O1` the inhibition was -8.93%. In the case of `CCCCN(C)c1ccc([N+](=O)[O-])cc1`, the inhibition is reported as -0.55%. For `O=C(NNC(=O)c1ccccc1O)c1ccccc1O`, the inhibition was 39% (active). Work on `CCCCN1C(=O)CCC(C(=O)O)C1c1ccc(OC)cc1` (stereo unspecified) yielded an inhibition of -2.61%. Compound `O=C(c1ccc(F)cc1)N1CCCC(C(=O)N2CCCCC2)C1` (stereo unspecified) has an inhibition of -1.35%. Work on `CN(C)S(=O)(=O)c1cccc(NC(=O)COC(=O)c2cc(=O)[nH]c(=O)[nH]2)c1` yielded an inhibition of 0.25%. `COc1cc(/C=C/C(=O)OCC(=O)Nc2cccc(Oc3ccccc3)c2)ccc1O` was tested, and the inhibition was 64.5% (active). Compound `CCOc1ncccc1C(=O)N(C)CC(=O)Nc1ccc(F)cc1` has an inhibition of -4.72%. Work on `CNN/C(N=Cc1ccc([N+](=O)[O-])s1)=N\S(=O)(=O)c1cc(C)c(Cl)cc1SCc1ccccc1` yielded an inhibition of 5.01%. `COc1ccc(O)c(C(=O)c2cnc3onc(C(C)C)c3c2)c1` gave an inhibition of -6.85%.
